# Results as given in the supplement of paper PMC6555819.
# Key:
# Test in all cases: PBM binding z-score (relative to random genomic background probes); higher = stronger binding; sequences stand for … in GC…GCGATTGACAGCGTAGAATGAAGG
# [1] = test system: RARb homodimer (NR concentration 270 nM)
# How it was run: (§1)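 Custom Agilent 4×180K protein-binding microarrays carried double-stranded probes, each with a 34-nt variable region. These regions held direct-repeat seeds, single-nucleotide variants, half-site ablations and random human genomic background sequences. Ligand-free nuclear receptor dimers were incubated on the arrays for 1 h, antibodies against each partner (one per run) detected binding, and scanned fluorescence was regression-normalized. Binding z-scores take the random background probes as reference.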
# [2] = test system: RARg:RXRa (NR concentration 270 nM, RXRa partner concentration 90 nM)
# How it was run: as §1
# [3] = test system: RARg homodimer (NR concentration 270 nM)
# How it was run: as §1
# [4] = test system: RXRa DBDmut IVT, anti-RXR (DBD mutation: RXRa K156A/R161A, NR concentration 90 nM)
# How it was run: as §1
# [5] = test system: RXRa homodimer (NR concentration 180 nM)
# How it was run: as §1
# [6] = test system: THRa:RXRa (NR concentration 90 nM, RXRa partner concentration 90 nM)
# How it was run: as §1
# [7] = test system: THRa homodimer (NR concentration 90 nM)
# How it was run: as §1
# [8] = test system: VDR homodimer (NR concentration 270 nM)
# How it was run: as §1
Sequence,PBM binding z-score [1],PBM binding z-score [2],PBM binding z-score [3],PBM binding z-score [4],PBM binding z-score [5],PBM binding z-score [6],PBM binding z-score [7],PBM binding z-score [8]
CAAACTAGGTCAAGAGGCCAAAGTCCGCTTCCCG,3.79,4.65,4.83,1.85,2.98,2.75,0.986,1.03
CGGCCAAGGTCAAGGTCAGTGAAAGAGACTCGAA,5.16,6.85,7.69,3.48,6.81,4.33,2.89,2.95
TCGAGTAGGTTCCCAATGGGGCATTCAGCTTTCT,-0.191,-0.766,-0.954,0.269,-0.493,-0.435,-0.628,-1.15
ACTATTAGTTGAGCCGAGGGCAACCGATAGGTTG,1.35,0.604,0.752,0.39,0.52,2.57,0.523,0.692
GACACAGGGTCAAGGCCAGAGTACGCGTATTGAT,3.64,5.52,5.02,2.59,6.19,3.64,0.875,2.13
CGTCCAAGGTAAGCAGGTCAGTGAAAGCGACGTG,2.25,1.08,1.44,-0.436,0.485,1.7,0.269,-0.407
ATATGTAGGTTATCGGGTCACTCAGTTTGCGCAT,3.37,3.31,3.06,1.56,3.33,3.59,3.18,2.36
ATCGAAAGTTCGAAGGTGAGTATACCCACCCGAA,0.995,1.82,1.51,1.94,2,0.601,-0.388,1.07
GCGACTGGGGCAACGCAGGTTACCATAAGGTTGG,1.32,0.851,0.785,-0.722,0.638,2.88,0.105,-0.176
CCTACTGGGCCCTTCAGAGGTCATTGATCATATG,3.67,3.27,2.24,-0.326,3.49,2.94,1.18,3.23
TAGCCTATGTCAGATCGGGCCAGTATACGCTATA,-0.337,-0.0162,-0.00722,-0.495,-0.0681,1.45,-0.592,-0.48
CGTCCAAGGTCAAGGTCAGAGAAAGAGACTCGAA,4.83,6.78,7.97,3.66,6.72,4.16,3.41,3.04
CCTATTAGTTGACCATAAGGGCAACCGCAGCTCG,2.18,1.05,1.07,0.58,0.711,1.83,1.49,0.923
GCTATTAGTTGAAAGGGCAACCAAATGATTCTCG,2.12,1.54,1.36,1,1.26,0.682,-0.397,0.22
CCGACTGGGGCATTAGGTTACCATAAGCCAGCCC,0.851,0.715,0.58,-0.386,0.21,0.535,0.0828,-0.601
CAGCCAAGGTCAGGGCCAGTATAGGAGGAACGTT,3.64,4.92,5.59,1.64,4,3.36,1.78,0.93
ATCGAAAGGTCGGAGGTGAGTATACCCACCCGAA,2.03,3.26,3,0.388,3.28,1.77,-0.0288,0.152
CGAACTAGGTCATTGACTGGACAGTGAATAGTAA,2.56,3.72,4.26,2.1,2.58,2.25,0.595,0.943
TCTCGAAGGACACGAAAGGTCAGAGCTCGACATC,4.81,4.59,4.73,1.37,4.17,3.39,0.878,0.702
GCATATACGTAATACAAGGTGAAAGTCCGATTGT,0.656,0.54,0.62,0.892,0.528,2.44,1.16,0.207
CGTCAAAGTTCAACTAAGGTAGCGTAAAGCACGC,4.16,5.74,6.39,4.42,4.96,5.06,0.699,4.01
TCTTGTAGATCAAATGTTAAGAAAGCCGAAGCCT,-0.797,-0.173,-0.241,1.15,0.176,-0.551,-0.39,-0.522
AGAACGAGTGCACGCTGAGTTGATAGCAGAGTAG,-0.576,0.354,0.356,3.07,0.384,-0.0909,-0.746,2.64

Sequence,PBM binding z-score [1],PBM binding z-score [2],PBM binding z-score [3],PBM binding z-score [4],PBM binding z-score [5],PBM binding z-score [6],PBM binding z-score [7],PBM binding z-score [8]
CTACCAAGGTGAACAAGCTCGTTGATTACTATTC,0.567,0.606,0.761,0.373,0.526,1.63,0.878,-0.237
CCTCGGAGCACAACAGGAGGTCAGAGCTGCCAGA,2.86,1.9,1.65,-0.138,1.74,1.91,0.301,0.485
CCTAGCAGGCCAGGGTCAGTCAAGCATTTCGCTT,2.16,2.07,1.85,-0.296,1.65,1.75,0.116,0.172
TCTTGTAGATCAATAGAGGTTAAGAAGGTGCGCT,1.27,0.969,0.482,0.518,1.33,2.37,-0.695,0.298
TCGAGTAGGTTAGGGGCGTTCAGAATGGCGTCGA,0.347,-0.19,-0.416,0.366,0.0753,0.432,-0.0731,0.527
ATATTTAGGTTAGCTGGGGTCATTCAGACTAGGC,3.93,4.05,3.26,2.19,5.09,5.1,4.01,6.12
GAAACGAGGGCAAGTTGATAGCAGAGTTTGATGG,1.68,1.6,1.94,2.43,1.02,1.41,0.0214,1.97
TCGAGTAGGTTACCAATAGGGCATTCAGCTTTCT,0.965,1.78,0.593,0.262,0.749,0.215,-0.961,-0.368
CAAACTAGTTCAAGGTCAAAGTCGGTTTGTGCCA,4.53,4.97,4.53,3.32,4.79,4.05,4.02,4.9
GCTAGTTGGTCAGTAAAAGGTCACTCACCGGTCG,5.26,5.05,4.43,0.781,4.21,3.31,1.47,1.36
GCAGACAGGTGTAACGCAGGTAACTCAGGGTGGC,-0.771,-0.375,-0.631,-0.861,-0.21,0.816,-0.935,-0.598
AATACAGGGTCAACGTAGGCCAGAGTACGCACAG,3.8,6.08,5.84,3.18,6.81,4.35,1.24,3.28
CGTCCAAGGTCAATGCTAGGTAAGTGAAAGCATT,3.93,5.7,6.12,3.33,4.48,3.84,2,2.06
TCTATCAGGCCAGAGGGTCACTCAAGAGGTACGG,2.89,2.92,2.44,0.811,2.56,2.29,0.348,1.16
ATCTCTAGGTAAAGTTCAGTGACAGATCGATAGA,2.63,1.99,2.63,1.51,1.39,1.31,0.436,2.61
ATCGAAAGGTTGTGAGGTGAGTATACAGAAAGGC,1.22,1.14,1.19,-0.0955,1.24,2.23,1.49,0.162
CCGACTGGGGCAGAAAGGTTACCATCCCATCCGG,2.3,1.44,1.19,-1.13,1.48,0.817,-0.666,-0.162
TCTTTTAGATCAAAGGTTAAGAAAGCCGAAGCCT,1.42,1.81,1.01,1.32,2.81,1.33,-0.158,-0.294
ACTTACGGGTCAACGAGCTTATAGCACGCGTATA,2.92,5.34,5.01,1.56,6.14,2.46,0.0469,0.846
AATACAGGGTCACTAGGACAGAGTAGGTACGAAT,3.32,5.16,4.79,2.9,5.5,3.64,1.72,2.97
TCTATTAGTCGATTAGGGCAACCGAAACAGCGGA,0.367,0.53,0.468,0.914,0.681,0.811,0.361,0.0266
TCATATAGGTGAACAGGTGAAAGTCCGTAAGTTA,1.38,1.52,1.13,1.68,1.75,1.13,0.464,0.153
ATCTCTGGGTAAGACTCAGTTCAGTGAAGAACGC,0.372,0.252,0.292,0.0786,-0.0436,0.589,0.517,1.27

Sequence,PBM binding z-score [1],PBM binding z-score [2],PBM binding z-score [3],PBM binding z-score [4],PBM binding z-score [5],PBM binding z-score [6],PBM binding z-score [7],PBM binding z-score [8]
TAGCGTAGGTCAGATCGGGCCAGTATACGCTATA,1.87,2.85,3.72,-0.899,1.83,3.93,-1.02,-0.553
ACTAGCAGGCGAAGGGTCACTCAAGATTAGTCCG,3.34,3.45,3.42,0.405,3.49,2.32,-0.224,0.989
TCTAGTTGGGCAAAGGTCACACACTCGAAATGCG,5.01,6.49,5.87,1.44,7.41,3.99,1.54,2.26
CGTCAAAGTTCAACTAAGGTAACGTTAAGCACGC,4.42,6.02,6.57,4.55,5.24,5.42,2.19,4.26
CCTACTGGGCCACCAAAGGTCATTGATTCAGTGA,4.49,4.61,4.52,0.43,5.36,3.67,0.763,2.66
AGTCAATGTTCAGGACGAGGTAACGTAAAGCACG,0.0341,0.243,0.459,-0.371,0.279,2.16,1.78,0.209
CCTAATGGGCCATTCAGAGGTCATTGATCATATG,4.03,4.62,2.88,1.45,4,3.16,1.19,3.03
TCTCGGAGGACACGAAGGTCAGACCTTTCCAGAG,3.98,3.27,3.81,1.03,1.94,3.08,1.21,1.44
ACAGACATGTGAGTGAAGGTAACTCAGCTGGACG,-0.584,0.0591,0.117,-0.191,0.317,-0.00314,-0.488,-0.512
ACAGACAGGTGAGTGTAGGTAACTCAGCTGGACG,-0.178,0.259,0.401,-0.328,0.232,1.33,-0.572,-0.361
CCTAGTTGGTCAAGGTCACACGCGCTATAGGTAC,4.39,4.76,4.72,2.18,4.7,4.17,4.19,3.41
GCGACGGGGGCAAAGCAGGTTACCATAAGGTTGG,2.24,3.47,3.11,2.62,2.73,4.56,1.23,2.8
ACAGACAGGTGAGTGAAGGAAACTCAGCTGGACG,-0.566,-0.0497,0.189,-0.324,0.249,-0.366,-0.967,-0.21
CGAACTAGGGCATCCAGGACAGTGAATACATTGA,0.585,0.674,1.17,0.66,0.135,1.61,0.745,0.366
CCTCGGAGGACAGAAGTTCAGAGCTGTCCGCTTT,1.88,1.28,1.36,0.706,-0.0645,0.325,-0.73,0.521
TGAATGAGGTTAAAGATCAGTGAACGTGGCGTCG,0.903,2.48,1.37,1.33,3.74,2.58,0.429,0.435
TCTAGTTGGTCAAAGGTCATACACTCGAAATGCG,5.06,6.94,5.49,2.31,8.07,4.15,1.94,3.4
GGAACGAGGGCAAGTTGATCGCAGAGTTTGATGG,1.5,1.49,1.89,2.28,0.723,1.2,-0.251,1.58
CAAACTAGGTCACCGGAAGGCCAAAGTCCGCATG,3.78,5.9,5.62,1.55,3.59,3.53,1.43,0.943
CCTACTGGGCCATTCAGAGGCCATTGATCATATG,0.918,0.62,0.424,-0.152,-0.147,0.255,-0.212,-0.0106
TCTAGCAGGCCAGAGGGTCCCTCAAGAGGTACGG,-0.677,-0.337,-0.396,-0.214,-0.191,-0.666,-1.29,-0.908
ATCGAAACGTCGAGGTGAGTATAGAGAAAGGGAA,-0.0564,0.238,0.317,-0.787,0.266,1.03,-0.0731,-0.175
